Eight compounds from PubChem BioAssay (NCI) can be followed below.

What all share (assay): NCI-60 one-dose screen, 48 h (100 = growth as untreated, 0 = no growth, -100 = all killed)
The subject of one test is HCT-15 colon. Conditions: 10 µM unless noted.
The next test deals with HT29 colon. The note with it: 10 µM unless noted.
Another test concerns SNB-75 CNS. Conditions: 10 µM unless noted.
In a further test the test system is SNB-19 CNS. The note with it: 10 µM unless noted.
The next test relates to U251 CNS. The note with it: 10 µM unless noted.
Another test has as its system PC-3 prostate. Conditions: 10 µM unless noted.
The subject of a further test is SK-MEL-5 melanoma. Conditions: 10 µM unless noted.
In another test the test system is UACC-62 melanoma. Conditions: 10 µM unless noted.
Another test relates to LOX IMVI melanoma. The note with it: 10 µM.
Another test deals with SK-MEL-28 melanoma. The note with it: 10 µM unless noted.
Another test has as its system SK-MEL-2 melanoma. Conditions: 10 µM unless noted.
The next test concerns EKVX NSCLC. The note with it: 10 µM unless noted.
The test system of another test is SN12C renal. Conditions: 10 µM unless noted.
Another test has as its system UO-31 renal. Conditions: 10 µM unless noted.
In another test the test system is TK-10 renal. Conditions: 10 µM unless noted.
A further test has as its system ACHN renal. Conditions: 10 µM unless noted.
A further test relates to CAKI-1 renal. Conditions: 10 µM unless noted.
For another test, the system named is A498 renal. Conditions: 10 µM unless noted.
A further test has as its system CCRF-CEM leukemia. The note with it: 10 µM unless noted.
The test system of a further test is MOLT-4 leukemia. The note with it: 10 µM unless noted.

Each structure is given as a SMILES string. This is part of a sample that, as a whole, favours compounds with a hit. Of some 83,000 tested, about 20% had one in any assay.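 How to read the values: 0–100, growth inhibition (40 = 60% inhibited); 0, no net growth; -100 to 0, cell death (-40 = 40% of starting cells died; -100 = all dead).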 Unmarked numbers belong to inactive results. Active and inactive are the calls of the source. The calls were made as follows: active = growth percent below 10; inactive = the rest.

As to `O=C(OCc1ccccc1)n1nnc2ccccc21`, the growth in the test with HCT-15 colon was 104%; in the test on HT29 colon, 106%; in the test with SNB-75 CNS, 90.2%; in the test on SNB-19 CNS, 112%; in the test with U251 CNS, 99.2%; in the test with PC-3 prostate it was 104%. Further, the growth in the test on SK-MEL-5 melanoma is 105%; with UACC-62 melanoma, 94.4%; in the test with LOX IMVI melanoma, 99.6%; with SK-MEL-28 melanoma, 101%; in the test on SK-MEL-2 melanoma, 108%; in the test with EKVX NSCLC, 98.2%. The growth is 97% in the test with SN12C renal; 94.9% with UO-31 renal; 107% in the test on TK-10 renal; 108% with ACHN renal; 93.1% in the test on CAKI-1 renal; 124% in the test with A498 renal. Moreover, the figures for the growth in the test on CCRF-CEM leukemia and with MOLT-4 leukemia were 111% and 116%, respectively.
With `O=[N+]([O-])c1ccc(-c2nc(N(CCO)CCO)c3ccccc3n2)o1`, the growth is -3.11% (active) with HCT-15 colon; -27.7% (active) in the test with HT29 colon; -91.7% (active) with SNB-75 CNS; -0.996% (active) in the test on SNB-19 CNS; 7.6% (active) in the test on U251 CNS; -0.975% (active) in the test with PC-3 prostate. Also, the growth with SK-MEL-5 melanoma is -99% (active); with UACC-62 melanoma, -71.6% (active); in the test on LOX IMVI melanoma, -65.6% (active); in the test with SK-MEL-28 melanoma it was -64.8% (active); with SK-MEL-2 melanoma, -62.7% (active); in the test with EKVX NSCLC, -32.4% (active). Moreover, the growth is 4.44% (active) with SN12C renal; -40.6% (active) in the test on UO-31 renal; -14.1% (active) in the test on TK-10 renal; -14.5% (active) in the test with ACHN renal; -28.2% (active) with CAKI-1 renal; -77.1% (active) in the test with A498 renal. Further, the growth was 21.1% in the test with CCRF-CEM leukemia and 12.5% with MOLT-4 leukemia.
Take `CC(=O)C1C(=O)C(=O)N(c2ccc(Cl)c(Cl)c2)C1=O` (stereo not given): the growth with HCT-15 colon is 93.8%; with HT29 colon, 107%; with SNB-75 CNS, 78.3%; with SNB-19 CNS, 107%; with U251 CNS, 101%; with PC-3 prostate, 96.9%. Moreover, the growth was 107% in the test with SK-MEL-5 melanoma; 101% in the test on UACC-62 melanoma; 94.4% in the test on LOX IMVI melanoma; 103% in the test on SK-MEL-28 melanoma; 111% in the test with SK-MEL-2 melanoma; 92.1% with EKVX NSCLC. In addition, the growth in the test on SN12C renal is 97.4%; with UO-31 renal, 95.2%; with TK-10 renal it was 107%; in the test on ACHN renal, 97.8%; with CAKI-1 renal it was 93.4%; in the test with A498 renal it was 118%. Besides, the growth with CCRF-CEM leukemia was 115%; in the test with MOLT-4 leukemia it was 91.5%.
Regarding `COC1(OC)C2(Cl)C(Cl)=C(Cl)C1(Cl)C1COCC12` (stereo not given), the growth with HCT-15 colon was 103%; in the test on HT29 colon it was 99.3%; with SNB-75 CNS, 86.3%; in the test with SNB-19 CNS, 100%; in the test with U251 CNS it was 103%; in the test on PC-3 prostate, 97.6%. Also, the growth with SK-MEL-5 melanoma was 102%; in the test on UACC-62 melanoma, 97.4%; in the test on LOX IMVI melanoma, 107%; in the test with SK-MEL-28 melanoma, 105%; in the test with SK-MEL-2 melanoma it was 89.7%; in the test on EKVX NSCLC it was 104%. Further, the growth was 99.2% in the test on SN12C renal; 91.6% in the test on UO-31 renal; 94.7% with TK-10 renal; 108% in the test with ACHN renal; 93.9% in the test on CAKI-1 renal; 87.6% in the test with A498 renal. In addition, the results for the growth in the test with CCRF-CEM leukemia and with MOLT-4 leukemia were 103% and 102%, respectively.
Consider `CCN(CC)c1ccc2nc3ccc(N=Nc4ccc(N(C)C)cc4)cc3[n+](-c3ccccc3)c2c1`, for which the growth with HCT-15 colon is -10.3% (active); with HT29 colon, -31.8% (active); with SNB-75 CNS, -98.9% (active); in the test with SNB-19 CNS it was 40.3%; with U251 CNS, -52% (active); in the test with PC-3 prostate, 6.24% (active). For the same compound, the growth was -97.4% (active) with SK-MEL-5 melanoma; -59.1% (active) with UACC-62 melanoma; -91.9% (active) in the test on LOX IMVI melanoma; -36.1% (active) with SK-MEL-28 melanoma; -37.1% (active) in the test with SK-MEL-2 melanoma; -75.2% (active) in the test on EKVX NSCLC. For the same compound, the growth in the test with SN12C renal is -49.5% (active); with UO-31 renal, -55.1% (active); with TK-10 renal, 5.74% (active); with ACHN renal, -79.4% (active); with CAKI-1 renal it was -27.8% (active); with A498 renal, -25.1% (active). The growth was -21% (active) with CCRF-CEM leukemia and -20.1% (active) with MOLT-4 leukemia.
Take `CCC(=O)Oc1ccc2ccccc2c1`: the growth in the test on HCT-15 colon was 104%; in the test with HT29 colon it was 104%; with SNB-75 CNS, 82.4%; with SNB-19 CNS it was 97.9%; in the test with U251 CNS, 93.9%; in the test with PC-3 prostate, 77%. Besides, the growth in the test on SK-MEL-5 melanoma was 91.6%; with UACC-62 melanoma, 92.1%; in the test on LOX IMVI melanoma, 92.2%; with SK-MEL-28 melanoma, 110%; in the test with SK-MEL-2 melanoma it was 95.2%; in the test on EKVX NSCLC it was 95.7%. Further, the growth with SN12C renal was 91%; with UO-31 renal, 71.6%; with TK-10 renal it was 105%; in the test on ACHN renal, 98.7%; in the test with CAKI-1 renal it was 91.2%; in the test with A498 renal, 82.7%. Also, the values for the growth in the test with CCRF-CEM leukemia and in the test with MOLT-4 leukemia were 89.8% and 99%, respectively.
As for `CN(C)c1ncnc2c1cnn2C`, the growth with HCT-15 colon is 113%; with HT29 colon it was 109%; in the test on SNB-75 CNS it was 90.7%; in the test on SNB-19 CNS, 99.1%; in the test on U251 CNS it was 101%; in the test with PC-3 prostate, 85.2%. For the same compound, the growth in the test with SK-MEL-5 melanoma was 97.2%; with UACC-62 melanoma it was 92.9%; in the test on LOX IMVI melanoma, 94.9%; with SK-MEL-28 melanoma, 112%; in the test with SK-MEL-2 melanoma, 110%; in the test on EKVX NSCLC, 102%. For the same compound, the growth with SN12C renal is 97.2%; in the test on UO-31 renal, 90.6%; in the test on TK-10 renal, 108%; in the test with ACHN renal it was 110%; in the test with CAKI-1 renal, 100%; in the test with A498 renal, 112%. Moreover, the growth with CCRF-CEM leukemia was 87.4%; with MOLT-4 leukemia, 117%.
For `CCCCn1cnc2c(=O)[nH]cnc21`, the growth is 105% with HCT-15 colon; 104% in the test on HT29 colon; 89.6% in the test with SNB-75 CNS; 96.9% in the test with SNB-19 CNS; 109% in the test on U251 CNS; 94.2% in the test with PC-3 prostate. The growth was 119% with SK-MEL-5 melanoma; 95.7% in the test with UACC-62 melanoma; 109% with LOX IMVI melanoma; 107% with SK-MEL-28 melanoma; 107% in the test on SK-MEL-2 melanoma; 97.9% in the test with EKVX NSCLC. Further, the growth was 105% with SN12C renal; 94.7% in the test on UO-31 renal; 109% with TK-10 renal; 89.7% with ACHN renal; 98.4% with CAKI-1 renal; 108% with A498 renal. Also, the growth with CCRF-CEM leukemia is 96.7%; in the test on MOLT-4 leukemia, 96.2%.
